{"source": "PubChem BioAssay (NCATS)", "note": "Values joined by “and” are separate entries in the source; they are usually repeats but may differ in a detail not shown here. Identical values can stand only once. Inconclusive results are not listed. Unmarked numbers belong to inactive results. Active and inactive are the calls of the source. The call rests on the fitted dose curve; in most records, active means well fitted cell-killing curve with a large enough effect; inconclusive means small, poorly fitted or top-dose-only effect; inactive means flat fitted curve, though single readings scatter. On the % scale 0 is the no-effect control and ±100 the full control effect.", "data": [{"experiment": "Cellular viability qHTS for adrenocortical cancer (ACC) cell line SW-13 (AID 1963989); further: nearly all actives have a fitted effect of over 65% in size;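 on activity (max response): cells grown in serum-free medium with ITS supplement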", "details": "SW-13 ACC cells viability, CellTiter-Glo, 48 h; activity (max response): active compounds read low", "from_the_text": "PI: Naris Nilubol, MD Surgical Oncology Program, National Cancer Institute (NCI) National Institute of Health (NIH), Bethesda, Maryland Adrenocortical cancer (ACC) is a rare malignancy with poor survival outcomes and few treatment options. Currently, mitotane is the only FDA-approved therapy for ACC. Although adjuvant radiation therapy is rarely utilized, it has the potential to improve survival in select cases. Through a quantitative high-throughput drug screen (qHTS), we identified auranofin (AF), a thioredoxin reductase (TXNRD) inhibitor, as a promising candidate drug. This study aims to evaluate whether AF can enhance the efficacy of radiation therapy in the treatment of ACC. Two human ACC cell lines, SW-13 and NCI-H295R, were screened using the National Center for Advancing Translational Sciences (NCATS) Pharmaceutical Collection (NPC) and the Mechanism Interrogation PlatE (MIPE) library (~4,991 compounds). CellTiter-Glo (Cat # G7570, Promega, Madison, WI) was utilized to measure cell viability. Described herein are the results of the corresponding viability assay.\nPROTOCOL TABLE (as described by Inglese J, Shamu CE and Guy RK. 2007) SEQUENCE No. (e.g., 1, 2, 3, etc.); […] (e.g., Cells, Incubation, Reagent, etc.); VALUE; DESCRIPTION. 1; Cells; 5 uL; white, solid-bottom, 1536-well tissue-culture treated plates. 2; Time; overnight culture at 37C with 5% CO2. 3; Compounds and control; 23 nL; Kalypsis pin tool (Wako USA) equipped with a 1536-well pin head to transfer to the assay plates. 4; Time; 48 hours; 37C with 5% CO2. 5; Reagent; 4 uL; CellTiter-Glo luminescent substrate mix. 6; Time; 20 min at room temperature. 7; Detection; Luminescence; ViewLux plate reader NOTES (numbers refer to Sequence numbers above) 1. SW13 cells were harvested from a T175 flask and resuspended in ITS-supplemented DMEM serum-free medium at a concentration of 300 000 cells/mL. Then 5 uL of resuspended cells were dispensed into each well of white, solid-bottom, 1536-well tissue-culture-treated plates using a multidrop combi dispenser. The plates were covered with stainless steel gasket lids. 2-3. The plates were cultured overnight at 37C with 5% CO2. Twenty-three nL of compounds (eight selected concentrations from the NPC / MIPE) or positive control (10 mM stock of bortezomib) in DMSO was transferred to each well of the assay plate using a pin tool (Kalypsys, San Diego, CA, USA). The final concentration of the compounds in the 5 uL assay volume ranged from 0.5 nM to 46 uM. 4-6. After 48 hours of incubation at 37C and 5% CO2, 4 uL of CellTilter-Glo luminescent substrate mix (Promega, Madison, WI, USA) was added to each well. Then the plates were incubated for 20 minutes at room temperature. 7. After incubation, luminescence was measured using a ViewLux plate reader (PerkinElmer, Waltham, MA, USA) with a clear filter was used to measure the number of metabolically competent cells. To determine compound activity in the qHTS assay, the titration-response data for each sample was plotted and modeled by a four-parameter logistic fit yielding IC50 and efficacy (maximal response) values. […] REFERENCES: Inglese J, Shamu CE and Guy RK, Reporting data from high throughput screening of small molecule libraries, Nature Chemical Biology, 2007, 3(8): 438-441. doi.org/10.1038/nchembio0807-438.", "values": [{"smiles": "O=c1cc(N2CCOCC2)oc2c(-c3ccc4c(c3)OCCO4)csc12", "Potency": "11.2 µM (active)"}, {"smiles": "Cc1c(Nc2ncccc2C(=O)O)cccc1C(F)(F)F", "activity (max response)": "-9.06%"}, {"smiles": "NS(=O)(=O)c1cc2c(cc1Cl)NCNS2(=O)=O", "activity (max response)": "11.9% and 0.967%"}, {"smiles": "O=C1CC[C@H](C(=O)N2CCCCC2)N1", "activity (max response)": "-2.75%"}, {"smiles": "Fc1ccc(Cl)cc1-c1nc(Nc2ccncc2)c2nccnc2n1", "activity (max response)": "-19.5%"}, {"smiles": "O=C(O)CCC(=O)OC[C@@H](NC(=O)C(Cl)Cl)[C@H](O)c1ccc([N+](=O)[O-])cc1", "activity (max response)": "-6.44%"}, {"smiles": "NS(=O)(=O)c1cc(C(=O)NN2C[C@H]3[C@H]4CCC(C4)[C@H]3C2)ccc1Cl", "activity (max response)": "-7.57%"}, {"smiles": "O=C(NN1CCCC1)NS(=O)(=O)c1ccc(Cl)cc1", "activity (max response)": "2.56%"}, {"smiles": "O=C(O)CCc1ccc(NCc2cccc(Oc3ccccc3)c2)cc1", "activity (max response)": "-8.89%"}, {"smiles": "COC(=O)/C=C/C(=O)N(O)CCCCNCc1ccc(COC(=O)Nc2cccc3ccccc23)cc1", "activity (max response)": "-10.5%"}, {"smiles": "CCOc1ccc(C(=O)OCCN(CC)CC)cc1", "activity (max response)": "-4.6%"}, {"smiles": "COC1CC(C(=O)c2ccc3c(N)ncc(-c4ccc(-c5cnn(C)c5)cc4)c3n2)C1", "note": "(stereo not given)", "activity (max response)": "-16.1%"}, {"smiles": "COc1cc(N2CCC(N(C)C)CC2)ccc1Nc1ncc(Cl)c(Nc2ccccc2P(C)(C)=O)n1", "Potency": "2 µM (active)"}, {"smiles": "Nc1ncnc2c1C(=O)N(c1ccc(C3CCC(CC(=O)O)CC3)cc1)CCO2", "note": "(stereo not given)", "activity (max response)": "10.6%"}, {"smiles": "CCC(C)(C)C(=O)O[C@H]1C[C@@H](C)C=C2C=C[C@H](C)[C@H](CC[C@@H]3C[C@@H](O)CC(=O)O3)[C@H]21", "activity (max response)": "-9.24% and -17.2%"}, {"smiles": "Clc1ccc(C(c2ccc(Cl)cc2)n2cc[n+](CC(OCc3ccc(Cl)cc3Cl)c3ccc(Cl)cc3Cl)c2)cc1", "note": "(stereo not given)", "Potency": "5.01 µM (active)"}, {"smiles": "COc1cccc(-c2cc(F)ccc2C2Cc3nc(N)nc(C)c3C(=O)N2)n1", "note": "(stereo not given)", "Potency": "0.112 µM (active)"}, {"smiles": "O=C(O)c1ccc(CN2CCC(CN[C@@H]3C[C@H]3c3ccccc3)CC2)cc1", "activity (max response)": "7.26%"}, {"smiles": "Cn1c(=O)c2[nH]cnc2n(C)c1=O", "activity (max response)": "-5.93% and 14.5%"}, {"smiles": "CN1CCC(=C2c3ccccc3Sc3ccccc32)CC1", "Potency": "23.1 µM (active)"}, {"smiles": "CC(=O)[C@H]1CC[C@H]2[C@@H]3C=CC4=CC(=O)CC[C@@]4(C)[C@@H]3CC[C@]12C", "activity (max response)": "-20.4%"}, {"smiles": "COc1ccc(C(=O)CC(=O)c2ccc(C(C)(C)C)cc2)cc1", "activity (max response)": "8.41% and -10.7%"}, {"smiles": "CCN(CC)CCOCCOC(=O)C1(c2ccccc2)CCCC1", "activity (max response)": "-3.2%"}, {"smiles": "NCCS(=O)(=O)O", "activity (max response)": "6.15% and -3.63%"}, {"smiles": "CCOc1cc(N2CCC(O)CC2)ccc1Nc1ncc2c(n1)N(C)c1ccccc1C(=O)N2C", "Potency": "15.8 µM (active)"}, {"smiles": "CC1=C(/C=C/C(C)=C/C=C/C(C)=C/C(=O)Nc2ccc(O)cc2)C(C)(C)CCC1", "Potency": "1.84 µM (active)"}, {"smiles": "CCCCS(=N)(=O)CCC(N)C(=O)O", "note": "(stereo not given)", "activity (max response)": "9.43%"}, {"smiles": "Cc1nc2ccccn2c(=O)c1CCN1CCC(C(=O)c2ccc(F)cc2)CC1", "activity (max response)": "-20%"}, {"smiles": "CCCCNc1ncc2c(-c3ccc(F)cc3)nn(CC3CCC(N)CC3)c2n1", "note": "(stereo not given)", "Potency": "11.3 µM (active)"}, {"smiles": "Nc1nc2c(ncn2COCCO)c(=O)[nH]1", "activity (max response)": "1.46% and 4.77%"}, {"smiles": "OCc1ccccc1O", "activity (max response)": "6.34%"}, {"smiles": "O=C1c2ccccc2CCc2ccccc21", "activity (max response)": "4.16%"}, {"smiles": "CC1(C)[C@@H](O)CC[C@]2(C)[C@H]3C(=O)C=C4[C@@H]5C[C@@](C)(C(=O)O)CC[C@]5(C)CC[C@@]4(C)[C@]3(C)CC[C@@H]12", "activity (max response)": "3.49%"}, {"smiles": "CCCCC(=O)OCC(=O)[C@H]1[C@H](C)C[C@H]2[C@@H]3C[C@H](F)C4=CC(=O)C=C[C@]4(C)[C@@]3(F)[C@@H](O)C[C@@]21C", "activity (max response)": "5.4%"}, {"smiles": "O=c1[nH]cnc2nc[nH]c12", "activity (max response)": "10.3%"}, {"smiles": "CC(C)c1cnn2c(NCc3ccccc3)cc(N[C@@H](CO)[C@H](O)CO)nc12", "Potency": "0.891 µM (active)"}, {"smiles": "COc1cc(N2CCN(C)CC2)ccc1Nc1ncc2c(n1)N(C)c1ccccc1C(=O)N2C", "Potency": "15.8 µM (active)"}, {"smiles": "N[C@H](Cc1c[nH]c2ccccc12)C(=O)O", "activity (max response)": "5.49%"}, {"smiles": "CC(CCc1ccc(O)cc1)NCCc1ccc(O)c(O)c1", "note": "(stereo not given)", "activity (max response)": "-9.68%"}, {"smiles": "COc1ccc(S(=O)(=O)N(CCO)c2ccccc2CN(C)C/C=C/c2ccc(Cl)cc2)cc1", "Potency": "10 µM (active)"}]}]}
